Data on twelve compounds can be found in PubChem BioAssay.

As a reminder, the inhibition is the change of the read-out against control, counted positive when it falls.

Each structure is given as a SMILES string. Values joined by “and” are separate entries in the source; they are usually repeats but may differ in a detail not shown here. Equal values may be shown once. Active and inactive are the calls of the source.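 The calls were made as follows, unless noted: active = inhibition above 20% together with a positive visual image hit; inconclusive = visual image hit but inhibition not above 20%; inactive = no visual image hit.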

The nature of experiment [1]: inhibitors of TNFa-induced NFkB p65 translocation, primary screen, imaging, HUVEC, MLSMR starter and 10KST1 sets (AID 438).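 Also: compound added about 3h40 before a 20 min TNFalpha stimulation.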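 As to inhibition: signal is the nuclear over cytoplasmic p65 intensity ratio per well.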 The settings on record: HUVEC TNFa-induced p65 nuclear translocation; cell count: measured here: nuclei count (cytotoxicity indicator), at 2.08 µM; inhibition: at 2 µM, stronger effect = higher value, 0% TNFa-plus-vehicle, 100% no-TNFa wells.
Experiment [2] can be described thus: endothelial E-selectin expression blockers – imaging, HUVEC, immunofluorescence, MLSMR starter and 10KST1 sets, primary screen (AID 487;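 active = visually confirmed hit in the image check and inhibition above 20%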;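 as to inhibition: signal is fraction of cell area covered by stained E-selectin grains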;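 as to nuclei count: 100% = median nuclei count of all wells on the same plate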). Particulars: HUVEC TNFalpha-induced E-selectin immunofluorescence imaging, at 2 µM; inhibition: stronger effect = higher value; nuclei count: measured here: cell number, toxicity.
A short description of experiment [3]: Primary imaging screen for DUSP6 inhibitors that restore phospho-Erk in transfected HeLa cells, chemical complementation (AID 609;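 active = compounds giving at least 50% inhibition in the cell-based MKP-3 phosphatase rescue imaging test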;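 as to inhibition: phospho-Erk level distribution per well compared with pooled transfected vehicle control wells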). Particulars: HeLa MKP-3 transfected, phospho-Erk imaging KS statistic, at 10 µM, cells stimulated with TPA for 15 min.
Experiment [4] concerns the target Dual specificity protein phosphatase 6 (Homo sapiens) (UniProt Q16828). The description is as above. The settings on record: HeLa MKP-3 transfected, phospho-Erk imaging KS statistic; at 10 µM; stronger effect = higher value; cells stimulated with TPA for 15 min.
The target in experiment [5] is Voltage-gated potassium channel subunit beta-2 (Rattus norvegicus) (UniProt P62483). Nature of the experiment: inhibitors of rat Kvbeta2 reductase activity – biochemical, NADPH fluorescence, primary screen (AID 622;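 active = fluorescence slope higher than the sample average by over 3 SD, cut at about -0.22 in these data, passing the limit was not always enough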;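 also: slope of raw intensity against log time taken from 70 to 1610 s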). The settings on record: recombinant KvBeta, 4-cyanobenzaldehyde reduction, at 10 µM, stronger effect = higher value.
Voltage-gated potassium channel subunit beta-2 (Rattus norvegicus), sequence (P62483 whole entry, looked up): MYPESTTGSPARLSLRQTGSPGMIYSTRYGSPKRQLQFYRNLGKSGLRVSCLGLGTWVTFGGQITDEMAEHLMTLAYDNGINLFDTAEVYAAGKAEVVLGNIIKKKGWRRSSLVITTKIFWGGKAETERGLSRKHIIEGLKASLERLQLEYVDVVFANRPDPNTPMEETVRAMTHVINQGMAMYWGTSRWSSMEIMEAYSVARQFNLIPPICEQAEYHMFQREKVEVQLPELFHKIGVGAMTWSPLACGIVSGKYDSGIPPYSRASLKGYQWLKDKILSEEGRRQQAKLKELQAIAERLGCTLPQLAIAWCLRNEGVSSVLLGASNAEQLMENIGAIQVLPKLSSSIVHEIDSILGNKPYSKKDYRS
For experiment [6] the target is unchanged. As to the kind of experiment: enhancers of rat Kvbeta2 NADPH turnover – biochemical, NADPH fluorescence, primary screen (AID 623;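 active = NADPH fluorescence slope more negative than the mean of all samples by about 3 SD, 99.7% confidence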;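 also: fluorescence intensity change per second fitted from 20 to 320 s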). Particulars: Recombinant KvBeta, NADPH fluorescence decrease slope, 10 min; at 10 µM; stronger effect = lower value.
The target of experiment [7] is Muscarinic acetylcholine receptor M4 (Homo sapiens) (UniProt P08173). As to the kind of experiment: M4-linked GIRK flux change, two-sided – cell-based, HEK293 M4/GIRK, thallium flux, BTC-AM, M4 allosteric agonist project, primary screen (AID 625;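 active = fluorescence slope after compound addition differing from the mean of all tested samples at 99.7% confidence, mostly higher but some lower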;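 also: thallium influx through GIRK channels coupled to M4 in HEK293 cells with BTC-AM dye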). Particulars: at 10 µM, actives lie on both sides.
Muscarinic acetylcholine receptor M4 (Homo sapiens), sequence (P08173 whole entry, looked up): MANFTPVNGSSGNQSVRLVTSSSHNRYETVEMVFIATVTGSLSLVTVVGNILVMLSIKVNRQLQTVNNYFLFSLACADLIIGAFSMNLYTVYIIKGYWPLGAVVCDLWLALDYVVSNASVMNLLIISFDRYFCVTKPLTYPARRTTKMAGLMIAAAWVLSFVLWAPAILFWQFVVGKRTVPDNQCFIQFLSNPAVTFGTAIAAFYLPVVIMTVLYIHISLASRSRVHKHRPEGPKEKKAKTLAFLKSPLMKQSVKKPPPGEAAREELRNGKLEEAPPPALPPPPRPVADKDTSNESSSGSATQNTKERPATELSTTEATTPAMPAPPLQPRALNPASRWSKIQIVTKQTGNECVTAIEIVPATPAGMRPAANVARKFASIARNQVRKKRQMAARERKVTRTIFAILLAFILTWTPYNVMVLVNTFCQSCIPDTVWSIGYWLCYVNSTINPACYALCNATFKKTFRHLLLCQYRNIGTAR
Experiment [8] in a line: inhibitors of larval lipid processing in zebrafish, primary screen, whole organism, PED6 fluorescence, gall bladder and intestine (AID 686;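 active = a full or partial loss of lipid-probe fluorescence in the fish gall bladder, intestine or both, judged by eye; inactive = no fluorescence loss, or compound toxic to the fish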;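 also: larvae 5 to 7 days old with five fish per well; signal comes from phospholipase A2 cleavage of quenched PED6 carried via bile; overnight exposure to compound and PED6 before scoring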). Particulars: Zebrafish larvae PED6 lipid processing, fluorescence scoring; screened at 20 µM (by protocol).
The nature of experiment [9]: loss of swimming-algae plug formation – whole organism, Chlamydomonas reinhardtii, WT vs cilia-less mutant, absorbance, 96-well, primary screen (AID 463189;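 active = inhibition at or above 50% relative to wild type and mutant plate controls; inactive = inhibition below 50%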;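 also: 0% = wild type cc124 cells in DMSO and 100% = ciliumless bld1 mutant cells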). Particulars: Chlamydomonas reinhardtii gravitaxis, OD600 absorbance, 2 days; at 10 µM; stronger effect = higher value.
The target of experiment [10] is Alpha-2C adrenergic receptor (Homo sapiens) (UniProt P18825). As to the kind of experiment: compounds altering alpha2C-coupled GIRK flux – cell-based, HEK293 alpha2C/GIRK1/2, thallium flux, primary screen (AID 624;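 active = fluorescence slope after compound addition differing from the mean of all screened samples at 99.7% confidence, in either direction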;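 also: slope of fluorescence ratio to pre-addition baseline per second over 15 to 24 s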). Particulars: thallium flux BTC fluorescence, at 10 µM, actives lie on both sides.
Alpha-2C adrenergic receptor (Homo sapiens), sequence (P18825 whole entry, looked up): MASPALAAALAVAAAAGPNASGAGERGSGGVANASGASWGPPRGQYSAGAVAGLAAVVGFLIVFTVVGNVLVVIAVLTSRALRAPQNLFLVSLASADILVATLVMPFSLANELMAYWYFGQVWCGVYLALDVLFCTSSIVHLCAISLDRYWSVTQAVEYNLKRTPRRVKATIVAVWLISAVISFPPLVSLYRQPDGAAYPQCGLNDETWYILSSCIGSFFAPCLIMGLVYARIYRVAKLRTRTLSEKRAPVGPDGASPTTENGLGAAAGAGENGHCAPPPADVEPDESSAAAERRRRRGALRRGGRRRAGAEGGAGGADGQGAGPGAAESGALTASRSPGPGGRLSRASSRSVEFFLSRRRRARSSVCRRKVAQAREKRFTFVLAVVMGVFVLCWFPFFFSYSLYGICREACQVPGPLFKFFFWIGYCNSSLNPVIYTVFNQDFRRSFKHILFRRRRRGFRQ
A short description of experiment [11]: blockers of RIG-like receptor reporter activation – cell-based, Sendai virus stimulus, luciferase, 10K MLSCN set, TLR/RLR signaling modifier project, primary screen (AID 602276;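 active = inhibition at or above 50% at 10 µM; inactive = inhibition below 50%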;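 also: firefly luciferase from ISG56 promoter only with Renilla not read in this screen; 0% = Sendai virus plus DMSO and 100% = medium plus DMSO without virus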). The settings on record: HEK293 RL24 IRF3 luciferase reporter, at 10 µM, stronger effect = higher value. In general terms: Reporter assays use an easily measured gene product as a stand-in for the process of interest.

The nature of experiment [12]: TLR3 IRF3 reporter activation blockers – cell-based, poly I:C stimulus, luciferase, 10K MLSCN set, primary screen (AID 602277;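 active = inhibition of the reporter signal at or above 50%; inactive = inhibition below 50%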). Particulars: HEK293-TLR3 RL24 IRF3 luciferase reporter, at 10 µM, stronger effect = higher value.
[13] abbreviates: measured here: cell density z-score.
Setting [14] is: measured here: nuclear c-Myc green intensity z-score.
Where [15] appears, read: measured here: nuclear pErk red intensity z-score, stronger effect = higher value.

Dual specificity protein phosphatase 6 (Homo sapiens), sequence (Q16828 whole entry, looked up): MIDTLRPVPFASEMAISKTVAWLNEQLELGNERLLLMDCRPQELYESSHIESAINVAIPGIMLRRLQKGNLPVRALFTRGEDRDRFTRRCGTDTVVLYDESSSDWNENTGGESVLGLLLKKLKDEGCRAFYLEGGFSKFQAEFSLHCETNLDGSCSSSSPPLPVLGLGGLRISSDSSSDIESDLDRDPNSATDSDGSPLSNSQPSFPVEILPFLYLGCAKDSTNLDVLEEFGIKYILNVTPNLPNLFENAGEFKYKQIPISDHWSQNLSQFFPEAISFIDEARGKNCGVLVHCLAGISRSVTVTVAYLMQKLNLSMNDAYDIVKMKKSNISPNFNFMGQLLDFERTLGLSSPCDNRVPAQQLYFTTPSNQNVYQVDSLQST

Turning to `Cc1cc(NC(=O)CSc2nc(-c3cccnc3)ccc2C#N)no1`, the cell count in experiment [1] amounted to 733. Besides, the inhibition in experiment [1] is -10.3% (inactive); in experiment [2], -53% (inactive); in [4] it was 4.25% (inactive); in [9], 44.8% (inactive). For the same compound, the nuclei count in [2] was determined as 171%. In addition, the z-score was 0.472 in experiment [3] (setting [13]), 0.655 in experiment [3] (setting [14]) and -0.248 in experiment [3] (setting [15]). Besides, the fluorescence slope in experiment [5] was -0.414 (inactive); in experiment [7] it was 0.00502 (inactive). Besides, in experiment [6], the NADPH fluorescence slope is -4.1e-05 (inactive). Also, the result in experiment [8] was inactive.

On to `O=C1C=C(NCCNc2c(F)c(F)c(CO)c(F)c2F)CCC1`, for which the cell count in experiment [1] came to 504. Further, the inhibition is -12.3% (inactive) in experiment [1], -87.2% (inactive) in experiment [2], 17.8% (inactive) in experiment [4] and 32.9% (inactive) in experiment [9]. This compound showed a nuclei count in experiment [2] of 105%. The z-score in experiment [3] (setting [13]) is 0.485; in experiment [3] (setting [14]), -0.53; in experiment [3] (setting [15]) it was -1.21. Further, the values for the fluorescence slope in experiment [5] and in experiment [7] were -0.396 (inactive) and 0.00657 (inactive), respectively. For the same compound, the NADPH fluorescence slope in experiment [6] is -1.8e-05 (inactive). In addition, the compound was called inactive in experiment [8].

As to `CCN1CCc2c(C#N)c(N3CCOCC3)nc(NCCO)c2C1`, in experiment [1], the cell count is 566. For the same compound, the inhibition is -9.7% (inactive) in [1], -122% (inactive) in [2], -9.53% (inactive) in experiment [4] and -3.77% (inactive) in [9]. The nuclei count in [2] was 151%. The z-score in experiment [3] (setting [13]) was 1.19; in experiment [3] (setting [14]), -1.68; in [3] (setting [15]), -1.24. Further, the fluorescence slope was -0.456 (inactive) in [5] and 0.0043 (inactive) in experiment [7]. For the same compound, the NADPH fluorescence slope in [6] was -9.7e-05 (inactive). For the same compound, the result in [8] was inactive.

With `COC(=O)C(NC(C)=O)(Nc1nc2c(s1)CCCC2)C(F)(F)F` (stereo not given), the cell count in experiment [1] stood at 370. Moreover, the inhibition is -7.5% (inactive) in [1], -63.7% (inactive) in experiment [2], 5.42% (inactive) in experiment [4] and -6.09% (inactive) in experiment [9]. In experiment [2], this compound showed a nuclei count of 193%. In addition, the z-score in experiment [3] (setting [13]) was 1.49; in experiment [3] (setting [14]), 0.382; in [3] (setting [15]) it was -1.06. In addition, the fluorescence slope was -0.414 (inactive) in [5] and 0.00554 (inactive) in experiment [7]. The NADPH fluorescence slope in experiment [6] was -0.000114 (inactive). The compound was classed as inactive in [8].

Regarding `COC(=O)C1=C(C)N=C2SC(C)C(=O)N2C1c1ccc(C(=O)OC)cc1` (stereo not given), the cell count in experiment [1] turned out to be 746. The inhibition was -2.4% (inactive) in experiment [1], -42.3% (inactive) in experiment [2], 9.61% (inactive) in experiment [4] and 1.12% (inactive) in [9]. Moreover, in experiment [2], the nuclei count was 164%. For the same compound, the z-score was 0.938 in experiment [3] (setting [13]), -0.219 in experiment [3] (setting [14]) and -3.03 in experiment [3] (setting [15]). Besides, the figures for the fluorescence slope in [5] and in [7] were -0.448 (inactive) and 0.00486 (inactive), respectively. For the same compound, the NADPH fluorescence slope in [6] was -4.8e-05 (inactive). For the same compound, the compound was called inactive in [8].

With `CCN(CC)CC(=O)Nc1c(C)cccc1C`, the cell count in experiment [1] is 642 and 715. Also, the inhibition is -6.5% (inactive) and -1% (inactive) in [1]; -39.3% (inactive) and -82.5% (inactive) in experiment [2]; 15.3% (inactive) and 14.6% (inactive) in experiment [4]; 11.4% (inactive) and 10.3% (inactive) in experiment [11]; 39.6% (inactive) and 42.7% (inactive) in experiment [12]. In experiment [2], the nuclei count was 130% and 116%. The z-score in [3] (setting [13]) was -0.149 and 1.01; in experiment [3] (setting [14]), 0.72 and -0.684; in [3] (setting [15]) it was -0.101 and 0.844. In addition, the fluorescence slope in experiment [5] is -0.457 (inactive) and -0.466 (inactive). Further, the NADPH fluorescence slope in experiment [6] is 7.7e-06 (inactive) and -5.7e-05 (inactive). The slope in experiment [10] was 0.00536 (inactive) and 0.0061 (inactive).

As for `CCC(C(=O)Nc1ncn[nH]1)(C(F)(F)F)C(F)(F)F`, the cell count in experiment [1] was found to be 692. Besides, the inhibition is 5.8% (inactive) in experiment [1], -106% (inactive) in experiment [2], 7.93% (inactive) in experiment [4] and 27.8% (inactive) in experiment [9]. Besides, the nuclei count in [2] was 171%. Also, the z-score is 0.655 in [3] (setting [13]), 0.101 in experiment [3] (setting [14]) and -0.238 in experiment [3] (setting [15]). Moreover, the fluorescence slope in experiment [5] is -0.479 (inactive); in experiment [7], 0.0062 (inactive). The NADPH fluorescence slope in experiment [6] was -4.9e-05 (inactive). Further, the outcome in [8] was inactive.

For the compound `CCCCc1c(C)c2ccc(OCC(C)=O)cc2oc1=O`, the cell count in [1] stood at 647. Moreover, the inhibition is -10% (inactive) in [1], 51.6% (inactive) in experiment [2], 47.6% (inactive) in experiment [4] and -0.273% (inactive) in [9]. Also, the nuclei count in [2] was 90.6%. The z-score was -2.59 in experiment [3] (setting [13]), 0.867 in experiment [3] (setting [14]) and -5.29 in experiment [3] (setting [15]). In addition, the fluorescence slope was -0.472 (inactive) in experiment [5] and 0.00708 (inactive) in experiment [7]. In experiment [6], the NADPH fluorescence slope was -3.8e-05 (inactive). Besides, the compound was classed as inactive in [8].

Consider `N#C/C(C(=O)NCc1ccccc1)=C1\SC(CCO)C(=O)N1c1ccccc1` (stereo not given), for which the cell count in [1] was 501. The inhibition in [1] was -3.4% (inactive); in [2] it was -97.3% (inactive); in [4], 5.42% (inactive); in experiment [9], -13.8% (inactive). In experiment [2], this compound showed a nuclei count of 120%. The z-score was 0.0433 in experiment [3] (setting [13]), 1.04 in [3] (setting [14]) and -2.12 in [3] (setting [15]). Moreover, the fluorescence slope in experiment [5] is -0.429 (inactive); in [7], 0.00513 (inactive). The NADPH fluorescence slope in [6] was -1.4e-05 (inactive). Besides, in experiment [8], the result was inactive.

For `c1ccc(CSc2nnc(SCc3ccccn3)s2)nc1`, the cell count in experiment [1] turned out to be 352. Further, the results for the inhibition in experiment [1], in [4] and in experiment [9] were -20.9% (inactive), 3.66% (inactive) and -2.59% (inactive), respectively. Besides, the nuclei count in [2] was determined as 173%. For the same compound, the z-score is 1.06 in [3] (setting [13]), -1.17 in experiment [3] (setting [14]) and 0.36 in experiment [3] (setting [15]). Moreover, in [5], the fluorescence slope was -0.405 (inactive). Further, the NADPH fluorescence slope in experiment [6] was -5.6e-05 (inactive). Also, in experiment [10], the slope was 0.00665 (inactive). Moreover, the result in experiment [8] was inactive.

Regarding `Cc1cc(/C(O)=C2\C(=O)C(=O)N(CCN(C)C)C2c2ccncc2)ccc1OCc1ccccc1` (stereo not given), the cell count in [1] was 664. Moreover, the inhibition is -0.2% (inactive) in experiment [1], 9.6% (inactive) in experiment [2], 5.35% (inactive) in experiment [4] and 3.31% (inactive) in experiment [9]. The same compound registered a nuclei count in [2] of 174%. Also, the results for the z-score in [3] (setting [13]), in [3] (setting [14]) and in experiment [3] (setting [15]) were -0.686, 0.247 and -0.699, respectively. Also, the fluorescence slope in [5] was -0.481 (inactive); in experiment [7] it was 0.00492 (inactive). Besides, the NADPH fluorescence slope in experiment [6] is -5.4e-05 (inactive). Also, in experiment [8], the call was inactive.

For `Cn1c(N2CCOCC2)nc2c1c(=O)n(Cc1ccc(Cl)cc1)c(=O)n2C`, in [1], the cell count was determined as 644. Moreover, the inhibition is 12.1% (inactive) in experiment [1], -31.1% (inactive) in experiment [2], -2.09% (inactive) in experiment [4] and -7.86% (inactive) in [9]. Also, in [2], the nuclei count amounted to 101%. The figures for the z-score in experiment [3] (setting [13]), in experiment [3] (setting [14]) and in experiment [3] (setting [15]) were 0.134, 0.368 and 0.486, respectively. Besides, the fluorescence slope is -0.446 (inactive) in [5] and 0.00452 (inactive) in [7]. Moreover, in experiment [6], the NADPH fluorescence slope was -3.4e-05 (inactive). Besides, in experiment [8], the compound was classed as inactive.
